These results are taken from PubChem BioAssay.

Experiment [1] deals with Albumin (Bos taurus) (UniProt P02769). Kind of experiment: compounds binding labelled BSA control protein – biochemical, small-molecule microarray, Alexa647 label, 635/667 nm fluorescence, artefact control for SMM control protein annotation, profiling panel (AID 1118).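 Further: score merges 667 nm emission intensity and signal-to-noise per printed compound spot.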 The conditions noted are these: BSA-A647 binding, fluorescence 635 nm, higher = more signal.
A short description of experiment [2]: probe aXIP binding to arrayed compounds – biochemical, NeuroSMM set, 635/667 nm fluorescence, primary screen (AID 1119).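 Further: probe is the protein aXip251-270 applied at 1 µg/mL to compound-printed slides; binding of probe to printed compounds measured as 667 nm fluorescence plus signal to noise.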 The following applies: small-molecule microarray, higher = more signal, called active from +8 up or from −8 down.
A short description of experiment [3]: probe aNOTCH3 binding on compound microarray – biochemical, small-molecule microarray, 635/667 nm fluorescence, primary screen (AID 1120).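 Further: probe is a biotin-tagged antibody raised against NOTCH3 rather than NOTCH3 protein; score merges spot fluorescence near 667 nm with spot signal to noise.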 The conditions noted are these: higher = more signal.
A short description of experiment [4]: probe aNOTCH2 binding on compound microarray – biochemical, small-molecule microarray, 635/667 nm fluorescence, primary screen (AID 1121).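 Further: score merges feature fluorescence read at 667 nm with its signal to noise.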 The following applies: higher = more signal.
The target in experiment [5] is Carbonic anhydrase 2 (Homo sapiens) (UniProt P00918). In words: compounds binding carbonic anhydrase 2 – biochemical, small-molecule microarray, Alexa647-labelled CAII, profiling panel (AID 1122). The following applies: CAII-A647 binding fluorescence, higher = more signal.
A short description of experiment [6]: COS7 lysate on small-molecule microarray, probe aHis, 635 nm (AID 1123).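 Further: z-score combines 667nm fluorescence intensity with signal-to-noise per printed compound spot.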 The following applies: COS7 cell lysate, fluorescence, higher = more signal.
Experiment [7] can be described thus: probe aLAP1 signal on lysate-treated microarray – cell lysate, small-molecule microarray, COS7 lysate, primary screen (AID 1124).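 Further: lysate comes from COS7 cells expressing LAP1 and is applied at 0.3 µg/mL; score merges spot fluorescence near 667 nm with signal-to-noise over triplicate slides.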 The conditions noted are these: probe aLAP1, fluorescence, higher = more signal.
The test system of experiment [8] is Sam68 (KHDRBS1). Kind of experiment: compounds binding KHDRBS1 protein – biochemical, small-molecule microarray, 635 nm fluorescence, primary screen (AID 1125).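 Further: score merges 667 nm channel intensity with signal to noise over triplicate slides.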 The following applies: higher = more signal.
The test system of experiment [9] is Chordin-like protein 2 (CHRDL2). In words: compounds binding chordin-like 2 – biochemical, small-molecule microarray, 635 nm fluorescence, primary screen (AID 1126).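 Further: printed compound slides probed with Chrdl2 protein at 4 µg/mL for 1 h at 4 C; score merges 667 nm emission intensity with signal to noise over three replicate slides.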 The conditions noted are these: fluorescence 635 nm, higher = more signal.
Experiment [10] has as its target Concanavalin-A (Canavalia ensiformis) (UniProt P02866). Kind of experiment: compounds binding concanavalin A lectin – biochemical, small-molecule microarray, Alexa647 label, 635 nm, artefact control for SMM control protein annotation, primary screen (AID 1127).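 Further: z combines 667 nm emission intensity with signal-to-noise across three replicate slides.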 The conditions noted are these: ConA-A647 binding fluorescence, higher = more signal.
Experiment [11] is described as follows: compounds binding Alexa647 anti-His antibody – biochemical, small-molecule microarray, 635 nm fluorescence, artefact control for SMM control protein annotation, primary screen (AID 1128).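 Further: score merges feature fluorescence with signal-to-noise for each printed compound spot.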 The conditions noted are these: higher = more signal.
In experiment [12] the test system is Human papillomavirus type 1a E7 protein (residues 1-88). Kind of experiment: HPV1a E7 small-molecule binders, primary screen, biochemical, small-molecule microarray, residues 1-88, 635 nm (AID 1129). The following applies: small-molecule microarray binding, fluorescence 635 nm; higher = more signal.
Experiment [13] addresses Focal adhesion kinase 1 (Homo sapiens) (UniProt Q05397). Kind of experiment: PTK2 protein binding on printed compound slides – biochemical, small-molecule microarray, 635/667 nm fluorescence, BSA, DTT, primary screen (AID 1130).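 Further: composite of spot emission at 667 nm and signal to noise over triplicate slides.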 The conditions noted are these: 635 nm fluorescence, higher = more signal.
The test system of experiment [14] is Fibrinogen (Alexa647-labelled). Kind of experiment: Alexa647-fibrinogen binding to printed small molecules – biochemical, small-molecule microarray, 635/667 nm fluorescence, artefact control for SMM control-protein annotation, profiling panel (AID 1131).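 Further: z-score merges 667 nm fluorescence with per-spot signal-to-noise over triplicate slides.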 The conditions noted are these: fibrinogen-A647 binding fluorescence, higher = more signal.
The target of experiment [15] is Follistatin (Homo sapiens) (UniProt P19883). Kind of experiment: FST protein binding to printed compounds – biochemical, small-molecule microarray, 635/667 nm fluorescence, primary screen (AID 1132). The following applies: 635 nm fluorescence, higher = more signal.
The target in experiment [16] is Fibroblast growth factor 2 (Homo sapiens) (UniProt P09038). In words: basic fibroblast growth factor binding to printed compounds – biochemical, small-molecule microarray, 635/667 nm fluorescence, primary screen (AID 1133). The conditions noted are these: FGF2, fluorescence 635/667, higher = more signal.
The nature of experiment [17]: JC-1 mitochondrial potential readout, lung cancer cells – cell-based, A549, JC-1 fluorescence, basal, 24 h, 100 nL, profiling panel (AID 1138).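 Further: A549 lung adenocarcinoma cells under basal conditions with no added stimulus; test concentration not given here.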 The conditions noted are these: higher = more signal.
The test system of experiment [18] is Lefty1. Kind of experiment: Lefty1 protein binding to printed compounds – biochemical, small-molecule microarray, 635/667 nm fluorescence, primary screen (AID 1139). The following applies: fluorescence 635/667, higher = more signal.
The subject of experiment [19] is wheat germ agglutinin (Triticum aestivum), Alexa647-labelled. In words: Alexa647-WGA lectin binding to printed small molecules – biochemical, small-molecule microarray, 635/667 nm fluorescence, artefact control for SMM control-protein annotation, profiling panel (AID 1140).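 Further: score merges 667 nm feature emission with signal to noise over triplicate slides.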 The conditions noted are these: WGA-A647 binding, 635 nm fluorescence, higher = more signal.

In experiment [20] the target is Luciferin 4-monooxygenase (Photinus pyralis) (UniProt P08659). In words: inhibition of purified Photinus pyralis luciferase – biochemical, luminescence, purified enzyme, 2006 set, primary screen (AID 1141).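 Further: cell-free assay with purified firefly luciferase at 100 ng per well in PBS; test concentration not given here.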 The following applies: purified firefly luciferase, SteadyGlo luminescence, 30 min; higher = more signal, called active from +8 up or from −8 down.

Calls of active or inactive are those of the source.

Sequence of Fibroblast growth factor 2 (Homo sapiens) (P09038 whole entry, looked up): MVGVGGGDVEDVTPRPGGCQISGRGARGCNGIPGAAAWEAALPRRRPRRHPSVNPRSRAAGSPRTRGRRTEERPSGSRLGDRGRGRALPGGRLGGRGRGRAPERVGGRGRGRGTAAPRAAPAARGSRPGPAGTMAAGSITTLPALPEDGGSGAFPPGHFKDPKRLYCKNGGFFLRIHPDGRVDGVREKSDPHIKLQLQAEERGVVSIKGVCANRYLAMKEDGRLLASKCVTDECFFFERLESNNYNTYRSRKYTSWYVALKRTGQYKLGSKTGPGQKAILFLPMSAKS
Sequence of Focal adhesion kinase 1 (Homo sapiens) (Q05397 whole entry, looked up): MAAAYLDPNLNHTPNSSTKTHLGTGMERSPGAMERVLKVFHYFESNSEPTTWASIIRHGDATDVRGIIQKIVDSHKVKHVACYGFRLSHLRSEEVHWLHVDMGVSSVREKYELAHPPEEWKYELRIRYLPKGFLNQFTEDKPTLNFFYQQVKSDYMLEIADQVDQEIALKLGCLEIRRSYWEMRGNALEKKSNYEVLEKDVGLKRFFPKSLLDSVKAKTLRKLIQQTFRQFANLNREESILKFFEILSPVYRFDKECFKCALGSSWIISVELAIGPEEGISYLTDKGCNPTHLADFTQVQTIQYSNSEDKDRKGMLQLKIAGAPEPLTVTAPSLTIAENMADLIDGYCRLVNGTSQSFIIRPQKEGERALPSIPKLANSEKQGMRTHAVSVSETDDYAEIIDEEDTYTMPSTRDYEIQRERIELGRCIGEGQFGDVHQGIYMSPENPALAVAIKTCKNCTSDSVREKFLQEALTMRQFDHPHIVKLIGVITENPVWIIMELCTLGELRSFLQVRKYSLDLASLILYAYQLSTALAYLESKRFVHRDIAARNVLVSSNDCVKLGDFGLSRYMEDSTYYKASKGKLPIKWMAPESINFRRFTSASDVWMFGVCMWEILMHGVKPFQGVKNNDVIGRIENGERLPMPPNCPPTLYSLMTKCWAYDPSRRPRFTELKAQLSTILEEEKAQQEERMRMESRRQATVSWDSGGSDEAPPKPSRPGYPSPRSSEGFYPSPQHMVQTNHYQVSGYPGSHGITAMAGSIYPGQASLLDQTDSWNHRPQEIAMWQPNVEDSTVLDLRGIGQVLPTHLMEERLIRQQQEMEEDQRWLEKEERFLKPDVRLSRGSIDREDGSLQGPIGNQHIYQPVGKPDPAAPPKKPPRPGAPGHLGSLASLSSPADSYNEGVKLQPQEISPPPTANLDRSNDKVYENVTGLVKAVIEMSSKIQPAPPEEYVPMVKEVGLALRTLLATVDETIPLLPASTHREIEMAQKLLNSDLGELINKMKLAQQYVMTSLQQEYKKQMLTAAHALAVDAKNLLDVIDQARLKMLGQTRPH
Sequence of Follistatin (Homo sapiens) (P19883 whole entry, looked up): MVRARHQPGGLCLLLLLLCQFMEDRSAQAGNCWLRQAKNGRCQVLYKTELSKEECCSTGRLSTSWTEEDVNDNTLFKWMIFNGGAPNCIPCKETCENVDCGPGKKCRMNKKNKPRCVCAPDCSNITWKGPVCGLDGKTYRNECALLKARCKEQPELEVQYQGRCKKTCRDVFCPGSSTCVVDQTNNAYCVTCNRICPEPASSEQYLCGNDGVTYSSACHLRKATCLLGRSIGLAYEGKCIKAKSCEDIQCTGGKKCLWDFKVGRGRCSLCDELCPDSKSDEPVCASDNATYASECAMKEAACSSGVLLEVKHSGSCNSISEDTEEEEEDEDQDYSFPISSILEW
Sequence of Concanavalin-A (Canavalia ensiformis) (P02866 whole entry, looked up): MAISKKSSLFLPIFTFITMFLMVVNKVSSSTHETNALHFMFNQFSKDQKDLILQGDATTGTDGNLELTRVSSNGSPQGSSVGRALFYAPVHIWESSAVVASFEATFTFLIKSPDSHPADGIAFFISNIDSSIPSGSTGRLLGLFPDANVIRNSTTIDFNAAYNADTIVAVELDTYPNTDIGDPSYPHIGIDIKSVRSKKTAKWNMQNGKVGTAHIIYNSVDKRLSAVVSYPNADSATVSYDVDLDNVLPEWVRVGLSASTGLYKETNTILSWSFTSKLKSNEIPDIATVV
Sequence of Luciferin 4-monooxygenase (Photinus pyralis) (P08659 whole entry, looked up): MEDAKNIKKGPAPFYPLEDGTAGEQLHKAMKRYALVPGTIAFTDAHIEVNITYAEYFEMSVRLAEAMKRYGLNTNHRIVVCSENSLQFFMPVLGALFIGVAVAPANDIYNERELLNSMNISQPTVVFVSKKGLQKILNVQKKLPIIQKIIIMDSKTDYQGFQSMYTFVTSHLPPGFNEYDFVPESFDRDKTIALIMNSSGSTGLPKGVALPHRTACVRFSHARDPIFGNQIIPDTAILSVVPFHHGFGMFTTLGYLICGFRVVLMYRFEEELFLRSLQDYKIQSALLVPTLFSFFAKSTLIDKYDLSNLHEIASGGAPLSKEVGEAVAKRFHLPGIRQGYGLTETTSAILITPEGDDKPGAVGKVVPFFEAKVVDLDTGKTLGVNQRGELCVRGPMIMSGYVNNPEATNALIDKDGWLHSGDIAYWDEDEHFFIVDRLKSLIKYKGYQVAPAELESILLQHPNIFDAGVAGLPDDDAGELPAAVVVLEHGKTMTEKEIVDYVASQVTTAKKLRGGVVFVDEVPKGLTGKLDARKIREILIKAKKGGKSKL
Sequence of Albumin (Bos taurus) (P02769 whole entry, looked up): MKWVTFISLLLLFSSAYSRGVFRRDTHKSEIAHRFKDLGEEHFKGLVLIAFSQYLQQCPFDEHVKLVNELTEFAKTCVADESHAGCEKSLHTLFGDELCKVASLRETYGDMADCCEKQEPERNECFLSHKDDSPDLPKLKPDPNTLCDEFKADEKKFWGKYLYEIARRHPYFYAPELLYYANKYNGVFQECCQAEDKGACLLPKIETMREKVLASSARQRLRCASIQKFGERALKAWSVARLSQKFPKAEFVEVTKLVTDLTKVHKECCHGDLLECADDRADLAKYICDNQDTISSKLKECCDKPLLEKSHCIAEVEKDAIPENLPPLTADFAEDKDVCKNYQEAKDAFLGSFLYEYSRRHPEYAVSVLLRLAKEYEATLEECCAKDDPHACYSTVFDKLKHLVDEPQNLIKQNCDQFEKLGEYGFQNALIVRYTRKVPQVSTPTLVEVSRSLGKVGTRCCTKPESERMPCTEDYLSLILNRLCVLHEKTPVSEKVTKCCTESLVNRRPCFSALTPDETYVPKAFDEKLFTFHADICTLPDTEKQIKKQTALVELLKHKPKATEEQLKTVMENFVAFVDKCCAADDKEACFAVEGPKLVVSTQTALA

Turning to `CCOC(=O)C1=CCC(c2ccco2)N(S(=O)(=O)c2ccc(C)cc2)C1` (stereo not given), the composite z-score is 0.769 in [1]; 0.196 in experiment [3]; 0.0006 in experiment [4]; 0.581 in [5]; 1.48 in experiment [6]; 0.509 in [7]. Besides, the composite z-score is 1.22 in experiment [8]; 0.388 in [9]; 0.956 in experiment [10]; 1.1 in experiment [11]; 1.2 in experiment [12]; 0.841 in [13]. In addition, the composite z-score in [14] came out at 0.965; in experiment [15], 1.1; in experiment [16] it was 0.377; in [18], 0.851; in experiment [19] it was 0.832. In addition, in experiment [2], the composite Z-score is 0.204 (inactive). The z-score in experiment [17] was -0.664; in experiment [20] it was -1.58 (inactive).
Regarding `C=C(CCCC)C(=O)CC[C@@H](OC(=O)c1cccnc1)c1ccc(OCCO)cc1`, the composite z-score is -0.409 in experiment [1]; -0.0144 in [3]; -0.0357 in [4]; 0.718 in experiment [5]; 0.719 in experiment [6]; 0.488 in experiment [7]. The composite z-score in experiment [8] was 0.947; in [9], 0.894; in [10], 0.239; in [11] it was 0.0583; in experiment [12], 0.581; in [13] it was -0.471. Moreover, the composite z-score is -0.0496 in [14]; 1.47 in experiment [15]; 1.56 in [16]; 1.57 in [18]; 0.363 in experiment [19]. Moreover, the composite Z-score in [2] is 0.97 (inactive). In addition, the values for the z-score in experiment [17] and in experiment [20] were 0.335 and -3.15 (inactive), respectively.
Take `O=C(O)[C@@H]1C[C@@H]2C(=O)N3CCC[C@H]3C(=O)N2[C@@H]1c1cccc(OCCO)c1`: the composite z-score turned out to be 0.778 in experiment [1]; 1.56 in [3]; 1.07 in experiment [4]; 0.849 in experiment [5]; 4.04 in [6]; 1.04 in [7]. Also, the composite z-score in experiment [8] amounted to 1.33; in experiment [9], 1.11; in experiment [10] it was 1.24; in experiment [11], 3.41; in [12], 1.31; in experiment [13] it was 2.47. Also, the composite z-score was 0.977 in [14]; 1.41 in experiment [15]; 1.4 in [16]; 1.7 in [18]; 1.69 in experiment [19]. The composite Z-score in experiment [2] is 2.44 (inactive). The z-score is 0.729 in experiment [17] and -0.485 (inactive) in experiment [20].
Take `COCCOC(=O)N1C(=O)[C@@]2(c3ccccc31)[C@H](c1ccccc1OCCO)N1[C@H](c3ccccc3)[C@H](c3ccccc3)OC(=O)[C@H]1[C@@H]2C(=O)N1CCCCCCC1`: the composite z-score in [1] is -0.0233; in [3] it was 2.15; in experiment [4], 1.16; in experiment [5], 0.935; in experiment [6], 4.27; in experiment [7] it was 1.96. Further, the composite z-score in experiment [8] was 1.29; in experiment [9], 1.47; in [10], 0.883; in [11], 0.703; in [12] it was 1.32; in experiment [13] it was 3.01. The composite z-score in experiment [14] was found to be 0.995; in experiment [15], 1.53; in experiment [16] it was 1.55; in [18], 1.71; in experiment [19], 1.63. Moreover, the composite Z-score in [2] was 7.47 (inactive). Besides, the figures for the z-score in experiment [17] and in experiment [20] were -0.0428 and -0.507 (inactive), respectively.
For the compound `[N-]=[N+]=NCc1ccccc1C[C@@]1(C(=O)N2CCCCC2)N=C(c2ccc(OCCCO)cc2)O[C@@H]1c1ccccc1CN=[N+]=[N-]`, the composite z-score in [1] was found to be 0.36; in experiment [3] it was 0.0435; in experiment [4], 0.0515; in experiment [5], 0.711; in [6] it was 1.81; in [7] it was 1.06. The composite z-score in [8] was 1.08; in experiment [9] it was -1.07; in experiment [10] it was 1.09; in experiment [11] it was -0.174; in experiment [12], 1.18; in experiment [13] it was 0.457. For the same compound, the composite z-score in experiment [14] is 1.02; in experiment [15] it was 0.913; in experiment [16] it was 0.74; in experiment [18], -0.611; in experiment [19], 1.28. Further, the composite Z-score in experiment [2] was 0.569 (inactive). In addition, the z-score in experiment [17] was 0.342; in experiment [20], -0.57 (inactive).
Turning to `[N-]=[N+]=NCc1ccccc1[C@@H]1OC(c2ccc(OCCCO)cc2)=N[C@]1(Cc1ccccc1)C(=O)NCCN1CCOCC1`, the composite z-score in [1] is 0.501; in experiment [3], 0.369; in experiment [4], 0.128; in [5], 0.676; in experiment [6], 1.98; in experiment [7], 0.994. Besides, the composite z-score in experiment [8] was 1.18; in experiment [9], 0.325; in experiment [10] it was 1.12; in experiment [11] it was 1.16; in experiment [12], 1.18; in [13], 0.533. Moreover, the composite z-score in experiment [14] is 0.514; in experiment [15], 1.31; in experiment [16] it was 0.41; in experiment [18], -0.0059; in experiment [19] it was 0.721. In addition, the composite Z-score in experiment [2] was -0.016 (inactive). Moreover, the z-score in [17] was 2.27; in [20], -1.94 (inactive).
